Assay results as given in PubChem BioAssay (NCI).
This is part of a sample that, as a whole, favours compounds with a hit. Of some 79,000 tested, about 15% had one in any assay. A number with no mark means an inactive call. Calls of active or inactive are those of the source. No stated cut-off is given here; in the data, active means growth inhibition above about 70%; inactive means the rest.

Assays:
[1] = NCI Yeast Anticancer Drug Screen. Data for the rad50 strain (AID 155);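 further: 0% = growth of vehicle-only cultures of the same strain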; settings: S. cerevisiae rad50 strain growth inhibition; at 50.0 µM; stronger effect = higher value
In short: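 Relative growth inhibition (compound vs vehicle) was measured in yeast with a defined repair-gene alteration.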

[2] = NCI Yeast Anticancer Drug Screen. Data for the mec2-1 strain (AID 157); settings: S. cerevisiae mec2-1 strain, at 50.0 µM, stronger effect = higher value
In short: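 Growth inhibition is read against vehicle-treated controls after compound exposure of the mec2-1 yeast strain, which is defective in DNA damage repair or cell cycle control.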

[3] = NCI Yeast Anticancer Drug Screen. Data for the sgs1 mgt1 strain (AID 161);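 further: 0% = growth of cultures given vehicle only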; settings: S. cerevisiae sgs1 mgt1 strain, at 50.0 µM, stronger effect = higher value
In short: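 Percent growth inhibition was derived by comparing compound-exposed mutant yeast with vehicle-exposed cultures. The strain carries alterations in DNA damage repair.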

[4] = NCI Yeast Anticancer Drug Screen. Data for the cln2 rad14 strain (AID 165);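 further: 0% = growth equal to vehicle treated cultures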; settings: S. cerevisiae cln2 rad14 strain, at 50.0 µM, stronger effect = higher value
In short: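 Growth inhibition, relative to vehicle-treated controls, is the read-out. The test organism is a yeast strain with defined genetic alterations, cln2 rad14.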

[5] = NCI Yeast Anticancer Drug Screen. Data for the bub3 strain (AID 167); settings: S. cerevisiae bub3 mutant strain, at 50.0 µM, stronger effect = higher value
In short: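 Screening used yeast with an engineered genetic alteration affecting cell cycle control. Compound-exposed cultures were compared with vehicle cultures, and reduced growth was taken as inhibition.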

[6] = NCI Yeast Anticancer Drug Screen. Data for the mlh1 rad18 strain (AID 175); settings: S. cerevisiae mlh1 rad18 strain growth inhibition; at 50.0 µM; stronger effect = higher value
In short: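 Cells of a genetically altered yeast strain, deficient in DNA damage repair, were treated with compound. Their growth was then compared with that of vehicle-treated cultures to give inhibition.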

Structure (SMILES)	growth inhibition [1]	growth inhibition [2]	growth inhibition [3]	growth inhibition [4]	growth inhibition [5]	growth inhibition [6]
C1CCCCCC2=C(CCCC1)CCCO2	7.4%	-7.5%	2.35%	-19.3%	10.2%	0.2%
COC1OCC2OC3(CCCCC3)OC2C1SCc1ccccc1 (configuration not stated)	8.05%	-9.85%	10.8%	-7.4%	-10.4%	-5.25%
O=C(Nc1ccc(F)cc1)Nc1ccc(F)cc1	3.4%	-10.9%	-3.25%	-43.7%	-32.9%	-16.6%
O=C1C2(CCCC13N=NCC3c1ccccc1)N=NCC2c1ccccc1 (configuration not stated)	28.9%	-19.1%	-0.95%	-4.9%	0.85%	38.5%
O=C(Oc1ccc[nH]c1=O)C1CC1	17.9%	7.45%	67.2%	14%	22.2%	38%
O=c1[nH]c2ccc(Br)cc2cc1Br	21.9%	-9%	0.3%	6.65%	2.45%	20.8%
Cc1cnc2[nH]c(-c3ccccc3)cc(=O)c2c1	-6.7%	-12.6%	-0.9%	-23.2%	-8.25%	-48.5%
CSc1cc(Cl)c(C)cc1S(=O)(=O)n1cc[nH]c1=O	-2.4%	1.4%	3.35%	-0.05%	-3.75%	17.1%
CCCCCCCCCC(=O)N/N=C/c1ccncc1	97.2% (active)	23.1%	98.8% (active)	9.35%	26.2%	98.3% (active)
CCN(CC)CCCOC(c1ccccc1)c1ccc(Cl)cc1 (configuration not stated)	17.8%	16.9%	46.5%	41.9%	1.1%	26.1%
c1ccc([Si](c2ccccc2)(c2cccs2)c2cccs2)cc1	-8.35%	6.35%	12.5%	7.85%	3.6%	26%
O=C(O)c1[nH]c(=O)[nH]c(=O)c1C(=O)O	-20.6%	0.55%	-15.1%	18.8%	-17.6%	-15%
S=c1[nH]c(=S)c2[nH]cnc2[nH]1	-7.4%	-5.45%	-7.1%	-7.35%	-4.95%	-0.3%
O=c1[nH]c(=O)n(C2CC3OCC3O2)cc1F (configuration not stated)	-14.2%	35.7%	-9.05%	20.1%	-13.5%	11.2%
Cc1cc2ccc(OC(=O)c3ccc(N=C(N)N)cc3)cc2oc1=O	-8.95%	4.3%	-29.6%	-47.8%	-24.6%	13.7%
CC1SC2(C(=O)Nc3ccccc32)N(c2ccc(Cl)cc2)C1=O (configuration not stated)	21.6%	10.3%	-12.4%	23.9%	60.5%	10.7%
COc1ccc2c(C#N)cc3c4ccccc4ncc3c2c1	16.6%	7%	-9.6%	19.1%	-4.35%	-10.8%
F[Si](c1ccccc1)(c1ccccc1)c1cccc2ccccc12	98.7% (active)	98.6% (active)	99.2% (active)	98.8% (active)	98.5% (active)	98.8% (active)
O=[N+]([O-])c1ccc(S(=O)(=O)N(CCCBr)c2ccccc2)cc1	48.4%	42.6%	72.7% (active)	24.6%	44.5%	74.3% (active)
OC(c1cccnc1)C(CCc1ccccn1)c1ccccn1 (configuration not stated)	2.65%	13.1%	-4.6%	-46%	4.3%	4%
CCCNC1=C(OC)C(=O)C(NCCC)=C(OC)C1=O	-0.3%	6.8%	9.15%	-47.5%	2%	-9.15%

Structure (SMILES)	growth inhibition [1]	growth inhibition [2]	growth inhibition [3]	growth inhibition [4]	growth inhibition [5]	growth inhibition [6]
COc1ccc(C23OC2Oc2cc(OC4CCCCO4)ccc2C3=O)cc1 (configuration not stated)	10.1%	-8.45%	-6.25%	-6.4%	0.35%	2.55%
C#[N+]CCOP(=O)(OCC1OC(n2cc(C)c(=O)[nH]c2=O)CC1N=[N+]=[N-])O[C@H]1CC[C@@]2(C)C(=CC[C@H]3[C@@H]4CC[C@H](C(C)CCCC(C)C)[C@@]4(C)CC[C@@H]32)C1 (some centres not stated)	-18.8%	-30.1%	-24.6%	3.05%	-0.35%	-17.4%
O=C1C(CN2CCCCC2)CCC1CN1CCCCC1 (configuration not stated)	23.9%	15%	30.8%	9.95%	14.1%	51.5%
CCOC(=O)C1(C(O)(C2CC2)C2(C(=O)OCC)CC2)CC1	-9.1%	-11.6%	-12.3%	-29.9%	13.1%	5.45%
C=CCOC(=O)C(C)(C)OC(C)=O	13.9%	5.9%	10.8%	3.15%	2%	-1.85%
O=C(NC(O)C(=O)O)c1ccc(Cl)cc1 (configuration not stated)	-10.9%	-10.9%	-6.2%	17.3%	-6.4%	-27.9%
Nc1nc(C(=O)O)c(N=Nc2ccccc2)c(=O)[nH]1	31.1%	-10.2%	7.35%	24.4%	-16.1%	-20.8%
Cn1cnc(N)c(N=O)c1=O	-0.1%	8.65%	10.1%	18.7%	-9.75%	6%
CCOCC(OCC)OCC	-4.1%	0.45%	-2.55%	22.9%	-5.45%	6.7%
N#C/C(=C/N1C(=O)/C(=C/c2ccc([N+](=O)[O-])cc2)SC1=S)C(N)=O	45%	56.5%	63.4%	54.3%	45%	42%
c1ccc(C23CCCCC2O3)cc1 (configuration not stated)	0.75%	2.95%	6.55%	5.95%	12.4%	4.85%
CCN(CC)Cc1ccccc1COC(=O)/C=C/c1ccccc1	9.8%	13.3%	11.6%	7.1%	12.9%	13.9%
NC(=O)C(=O)CC(=O)c1ccccc1NC1=CC(=O)C(=O)c2ccccc21	41%	29.1%	20.4%	30.4%	36.4%	37.5%
CC1CCC2C(C)C3C(CC4C5CC=C6CC(O)CCC6(C)C5CCC43C=O)N2C1 (configuration not stated)	30.3%	19.9%	24.9%	16.6%	3.9%	19.4%
C[C@@H](CC(=O)O)OC1OC(COC(=O)C(C)(C)C)C(OC(=O)C(C)(C)C)C(OC(=O)C(C)(C)C)C1OC(=O)C(C)(C)C (some centres not stated)	4.25%	-45.1%	-17.7%	7%	-15.5%	85.8% (active)
OCC(O)COc1ccc(OCc2ccccc2)cc1 (configuration not stated)	2.65%	-12.1%	-3.4%	-21.5%	-5.05%	-20.3%
CC(=O)Nc1cccc(C)n1	-17.8%	-3.2%	1.6%	-71.8%	-0.95%	1.7%
O=C(c1cc(O)c(O)c(O)c1)c1ccc(O)c(O)c1O	12.9%	5.95%	11.3%	5.2%	14.1%	32.8%
CC(=O)NC(C)(CO)C(=O)O (configuration not stated)	22.6%	12.7%	19.4%	13.4%	7.35%	14.1%
Cc1ccc(NC(=S)Nc2cccc(C(F)(F)F)c2)cc1C	-11.9%	-4.45%	-5.75%	4.85%	-7.3%	20.6%
COc1ccc(C)cc1S(=O)(=O)c1ccc(C)cc1[N+](=O)[O-]	6.6%	-2.85%	2.15%	34.5%	23.3%	-15.4%
